PubChem BioAssay (NCI)
About 83,000 compounds went through this panel and 20% of them were active in at least one assay; those are over-represented in the sample as a whole.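 Single-concentration screen, 48 h exposure, 96-well plates. Endpoint: percent growth. Below 10 = active.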 A number with no mark means an inactive call. Calls of active or inactive are those of the source.

Key:
Test in all cases: NCI-60 one-dose screen, 48 h (100 = growth as untreated, 0 = no growth, -100 = all killed)
Details in all cases: 10 µM
[1] = system: HCT-15 colon
[2] = system: HT29 colon
[3] = system: SNB-75 CNS
[4] = system: SNB-19 CNS
[5] = system: U251 CNS
[6] = system: PC-3 prostate
[7] = system: UACC-62 melanoma
[8] = system: LOX IMVI melanoma
[9] = system: SK-MEL-28 melanoma
[10] = system: SK-MEL-2 melanoma
[11] = system: EKVX NSCLC
[12] = system: SN12C renal
[13] = system: UO-31 renal
[14] = system: ACHN renal
[15] = system: CAKI-1 renal
[16] = system: A498 renal
[17] = system: CCRF-CEM leukemia
[18] = system: MOLT-4 leukemia
[19] = system: SK-MEL-5 melanoma
[20] = system: TK-10 renal

| SMILES | growth [1] | growth [2] | growth [3] | growth [4] | growth [5] | growth [6] [%] | growth [7] | growth [8] | growth [9] | growth [10] | growth [11] | growth [12] | growth [13] | growth [14] | growth [15] | growth [16] | growth [17] | growth [18] | growth [19] | growth [20] |
| --- | --- | --- | --- | --- | --- | --- | --- | --- | --- | --- | --- | --- | --- | --- | --- | --- | --- | --- | --- | --- |
| CS(=O)(=O)c1nccc(-c2c(-c3ccc(OCCc4ccccc4)cc3)nc3sccn23)n1 | 103% | 88.1% | 89.1% | 89.4% | 95.9% | 93.9 | 88% | 92.6% | 96.3% | 108% | 94% | 90.3% | 90.6% | 101% | 90% | 84.5% | 92% | 88.9% |  |  |
| O=C(CI)OCC(COC(=O)CI)OC(=O)CI | 53% | 79.2% | 116% | 101% | 100% | 94 |  |  | 92.3% | 83.1% |  | 76.8% | -89.8% (active) | 11.2% | -17.6% (active) | 108% |  | 44.4% | 93.1% | 78.9% |
| O=C1c2ccccc2-c2c1c1cccnc1c(=O)n2C[C@H](O)CO | 62.8% | 57.7% | 63.9% | 59.2% | 46.8% |  | 51% | 36.3% | 87.9% | 101% | 79.3% | 35.6% | 49.9% | 27.6% | 65.5% |  |  | 9.69% (active) | 50.9% | 84.7% |
| COc1ccc2c(c1)C(=O)/C(=C/c1ncc([N+](=O)[O-])n1C)O2 | 6.82% (active) | -20.5% (active) | 69.5% | -16.6% (active) | -25.4% (active) | 101 |  | -68.1% (active) | -22.4% (active) | -52.1% (active) |  | -11.5% (active) | -46.4% (active) | 9.55% (active) | -21.6% (active) | -35.5% (active) | 95.1% | -5.94% (active) | -89% (active) | -37.9% (active) |
| COc1cc2c3c(n([C@H]4CCOC4)c(=O)c2cc1OC)-c1cc2c(cc1C3=O)OCO2 | 56.1% | 40.9% | 31.9% | 31.2% | 11.9% |  | 11.3% | 4.78% (active) | 72% | 99.8% | 60% | 22.9% | 10.6% | 0.59% (active) | 33.5% |  |  | 17.2% | 7.91% (active) | 90% |
| Nc1nc(-c2cccnc2)nc2c1sc(=S)n2-c1ccccc1 | 104% | 94.6% | 94.9% | 95% | 88.2% |  | 101% | 93.7% | 116% | 101% | 101% | 98.6% | 97.2% | 107% | 98.7% |  |  | 96.9% | 98.6% | 93.5% |
| Cc1c2cnccc2c(C)c2c1c1cc(O)ccc1n2C(C)C | 2.12% (active) | 25% | 0.198% (active) | 18.3% | 17.8% |  | -15.7% (active) | -17.2% (active) | 6.18% (active) | -14.4% (active) | 9.67% (active) | -6.79% (active) | -3.92% (active) | -1.61% (active) | 15.6% |  |  | -4.53% (active) | -49.3% (active) | 56.2% |
| Nc1ccccc1NC(=O)c1ccc(CCCC(=O)Nc2ccc(C3CC3N)cc2)cc1 (stereo unspecified) | 87.4% | 9.38% (active) | 66.4% | 49.7% | 4.65% (active) |  | -24.8% (active) | 12.8% | 18% | -4.46% (active) | 53.5% | 43.8% | 62.8% | 52% | 96.2% |  |  | 22.6% | -41.1% (active) | 8.6% (active) |
| Nc1cc(-c2ccc(Cl)cc2)nn1-c1nc2ccccc2nc1Cc1ccccc1 | 74.4% | 69.7% | 84.4% | 89.9% | 90.8% |  | 87.8% | 93.3% | 92.9% | 100% | 78.6% | 94.1% | 87% | 103% | 80.7% |  |  |  | 86.7% | 99.2% |
| CN1CCc2c(sc3nc4n(-c5ccc(Cl)cc5)c(=O)[nH]n4c(=O)c23)C1 | 103% | 86.4% | 95.2% | 109% | 98.7% |  | 111% | 92.5% | 111% | 96.5% | 101% | 107% | 89.7% | 106% | 93.1% |  |  |  | 110% | 88.3% |
| CN(C)CCOc1cccc(-c2nc3sccn3c2-c2ccnc(S(C)(=O)=O)n2)c1 | 92.3% | 96.8% | 87.7% | 87.5% | 90% | 80.8 |  | 92.1% | 100% | 117% | 99.5% | 90.5% | 72.1% | 92.2% | 99.5% | 59.6% |  | 99.9% | 98.3% |  |
| Fc1ccc2[nH]cc(-c3nc(-c4ccsc4)cs3)c2c1 | 91.4% | 100% | 92.2% | 109% | 93.7% |  | 88.5% | 86.7% | 108% | 87.9% | 57.1% | 92.5% | 74.4% | 93.6% |  |  |  | 78% | 89.2% | 133% |
| O=C1c2c(c3c4ccccc4n(CCCCCCN4CCOCC4)c3c3[nH]c4ccccc4c23)C(=O)N1O | 16.5% | 24.3% | 74.9% | 97% | -23.2% (active) |  | 82.7% | -88.4% (active) | 118% | 110% |  | 75.8% | 9.13% (active) |  | 96.7% |  |  | 66.3% | 23.4% | 111% |
| CCOC(=O)C1=CSC2=NC3=C(CCC/C3=C\c3ccc(Cl)cc3)C(c3ccc(Cl)cc3)N12 (stereo unspecified) | 91.9% | 82.8% | 86.4% | 81.3% |  | 101 | 82% | 74.9% | 99.5% | 106% | 91.6% | 95% | 95.2% | 107% | 103% | 78.1% | 87.8% | 82.2% | 84.7% | 119% |
| COc1ccc(C2CC(c3cc(OC)c(OC)c(OC)c3)=NN2)cc1 (stereo unspecified) | 36.2% | 29.9% | 68.5% | 68.3% | 26.2% |  | 67% | 43.9% | 113% | 87.6% |  | 94.5% | 62.7% | 99% | 69% | 87.4% | 57.3% | 73.4% | 81.4% |  |
| COc1nc2c(c(=O)n1C)CN(c1ccccc1)C(=O)C(C)N2 (stereo unspecified) | 101% | 99.9% | 77.4% | 96.7% | 99% |  | 91.7% | 91.6% | 113% | 90.8% | 96.4% | 92% | 78.7% | 93.9% |  |  | 97.2% | 93.7% | 104% |  |
| CC(=O)OC1CC2C(C)(C)CCC[C@]2(C)C2=C1C(O)=C(C(C)C)C(=O)C2=O (stereo partly specified) | -23.1% (active) | 17.2% | -13.3% (active) | 21.6% | 19.5% |  | -60.1% (active) | -43% (active) | -42.8% (active) | -2.83% (active) | -15.7% (active) | 3.28% (active) |  |  |  |  | 26.8% | 17.4% | -99.7% (active) | 22.5% |
| Nc1ncc(-c2cnn(C3CCNCC3)c2)cc1-c1nc2ccccc2o1 | 12.4% | -4.71% (active) | 13.2% | 35.8% | 13.1% |  | -67.1% (active) | -80.6% (active) | -86.8% (active) | 22.1% |  | 14.1% | -17.7% (active) | 21.9% | 68.3% | 36.4% | -53.7% (active) | -35.7% (active) | 26.9% |  |
